High-throughput results from PubChem BioAssay.
PNC assembly inh: blocks assembly of the perinucleolar compartment; PC3M PTB-GFP, PNC prevalence imaging, 16 h; hits give low values; AID 2417; activity change (PNC), negative = inhibition, % at 10 µM; hit rate 3.1% among 140,000;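 active = readout at or below -70, meaning at least 70% loss of cells showing the perinucleolar compartment, a nuclear body marking cancer cells; inconclusive = readout between -30 and a set limit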
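Read-out is percentage of cells bearing a perinucleolar compartment, from automated 20x imaging of fixed, Hoechst-stained PC3M PTB-GFP cells. Cells were seeded 4 h, then exposed 16 h to compound (23 nl of library stock) in duplicate plates.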
KDM4E inh: inhibitors of human JMJD2E histone demethylase | Potency, µM (series often up to 57.1 µM), hits mostly inhibitors | JMJD2E catalytic domain, FDH-coupled NADH fluorescence (FDH is formaldehyde dehydrogenase) | hit rate 1.6% among 230,000 | B2RXH2 | AID 2147; note: nearly all actives have a fitted effect of over 50% in size
ALDH1A1 block: blocks purified human ALDH1A1 activity. P00352. Purified ALDH1A1, NADH fluorescence, propionaldehyde substrate. Potency, µM (highest dose often 75.3 µM), actives largely listed as inhibitors. hit rate 7.3% among 220,000. AID 1030
Target sequence (P00352 whole entry, looked up): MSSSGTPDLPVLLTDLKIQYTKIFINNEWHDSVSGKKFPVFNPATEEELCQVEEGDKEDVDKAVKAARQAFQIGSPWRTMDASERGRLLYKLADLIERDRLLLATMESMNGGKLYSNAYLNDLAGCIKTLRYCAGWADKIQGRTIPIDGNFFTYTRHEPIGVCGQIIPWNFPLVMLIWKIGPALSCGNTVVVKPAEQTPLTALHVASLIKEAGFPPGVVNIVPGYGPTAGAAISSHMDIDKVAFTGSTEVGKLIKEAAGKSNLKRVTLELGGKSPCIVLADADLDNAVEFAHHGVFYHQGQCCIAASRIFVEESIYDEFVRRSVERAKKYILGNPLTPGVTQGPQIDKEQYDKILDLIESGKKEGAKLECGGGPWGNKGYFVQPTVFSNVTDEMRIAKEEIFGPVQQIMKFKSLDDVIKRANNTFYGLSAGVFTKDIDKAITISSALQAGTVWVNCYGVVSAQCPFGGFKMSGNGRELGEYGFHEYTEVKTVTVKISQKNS
HPGD inh: inhibitors of human 15-hydroxyprostaglandin dehydrogenase (HPGD); Potency, µM, usual class: inhibitors; AID 894; hit rate 4.3% among 150,000; purified HPGD, NADH fluorescence kinetic, PGE2 substrate
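20 nM HPGD preincubated 15 min at room temperature with compound in 50 mM Tris-HCl pH 8, 0.01% Tween 20. Started with 1 mM NAD+ and 30 uM prostaglandin E2; NADH fluorescence (360/450 nm) read 5 times over 30-s intervals, last minus first.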
Numbers stand for hits; i = inactive; ? = inconclusive; nt = not tested or not shown; [ ] = another dose, or the depositor's remark. Compounds with a hit are over-represented: about 11% of the library has one in this group of screens. Unless noted, calls come from the whole dose curve; as a rule, active = well fitted inhibition curve with a large enough effect (not every such curve was filed as active); inconclusive = small, poorly fitted or top-dose-only effect, or another doubt; inactive = no such curve, though single readings can be large or run the other way.

SMILES	PNC assembly inh	KDM4E inh	ALDH1A1 block	HPGD inh
COc1ccccc1N=Nc1[nH]c2ccc(C)cc2c1O	i	i	?	i
COc1ccc(CNCc2cccc(Oc3ccccc3)c2)cc1	nt	?	14.1µM	nt
CCOC(=O)c1c(NC(=O)CSc2nnc(-c3cccc(C)c3)n2CC)sc(C(C)=O)c1C	i	i	i	16µM
Cc1ccc(C)c(N2CCN(C(=O)CCNC(=O)Cn3ccc4ccccc4c3=O)CC2)c1	i	i	i	?
CCN=C1S/C(=C\c2ccc(O)c(OCC)c2)C(=O)N1CC	i	i	?	i
Cc1cc(C2(c3cc(C)c(O)cc3C)OS(=O)(=O)c3ccccc32)c(C)cc1O	nt	nt	28µM	i
CCc1c(C)nc(SCC(=O)Nc2ccc3c(c2)OCCO3)[nH]c1=O	nt	i	11µM	nt
Cc1cc(C)n(-c2nc(C)nc3c2cnn3-c2ccccc2)n1	-96	?	i	?
O=C(N/C(=C\c1cn(-c2ccccc2)nc1-c1ccc(Cl)cc1)C(=O)N1CCOCC1)c1ccccc1	?	i	i	i
Clc1c(-c2nnc3n2CCCCC3)sc2ccccc12	i	i	i	2µM
CC1(C)CC(=O)C(N=Nc2ccc(C(F)(F)F)cc2[N+](=O)[O-])=C(O)C1	nt	13µM	3.5µM	nt
Cc1cc(N2CCCCC2)nc(SCc2ccc(C#N)cc2)n1	i	i	1.3µM	i
CCN(CC)c1ccc(/C=C2/C(=O)N(c3ccc([N+](=O)[O-])cc3)N=C2N2CCOCC2)cc1	?	i	4.5µM	i
O=C(CN1C(=O)NC2(CCCC2)C1=O)Nc1ccccc1F	?	i	i	i
CC(C)NC(=O)CCS(=O)(=O)c1cccc2nonc12	i	i	25µM	i
COc1cc(CNCCc2c[nH]c3ccccc23)cc(Cl)c1OCC(N)=O	nt	i	15.8µM	nt
O=C(O)[C@@H]1[C@@H]2C[C@@H]2CN1c1ncccc1[N+](=O)[O-]	nt	i	i	nt
CCS(=O)(=O)c1nc(S(=O)(=O)c2ccc(Cl)cc2)c(N2CCc3ccccc3C2)s1	?	i	1.4µM	i
Cn1cc([N+](=O)[O-])c(C(=O)Nc2ccc(C(=O)N3CCCCC3)cc2)n1	?	i	i	0.4µM
CCOC(=O)c1cnn(-c2nc(SC)nc3sc4c(c23)CCCC4)c1N	i	i	1.1µM	i
O=C(N/N=C/c1sc2ccccc2c1O)c1cccc2ccccc12	?	25.1µM	i	i
O=C(NCc1cccs1)c1ccc(N2CCCC2=O)cc1	i	i	i	20µM
Nc1nnc(CCS(=O)(=O)c2cc(Cl)ccc2Cl)s1	?	i	25µM	i
C=CCCCC	nt	nt	i	i
COc1cc(/C=C2\S/C(=N/S(=O)(=O)c3ccccc3)NC2=O)c([N+](=O)[O-])cc1OC	i	i	i	7.08µM
SMILES	PNC assembly inh	KDM4E inh	ALDH1A1 block	HPGD inh
COc1cccc(CNC(=O)CCS(=O)(=O)c2cccc3nonc23)c1	i	i	?	i
CC(C)(C)C1CCc2onc(C(=O)N3CCOCC3)c2C1 (stereo not given)	i	i	25.1µM	i
Cc1ccc(Nc2nc(=O)c3cccnc3s2)cc1	i	i	i	i
Clc1ccc(-c2nnc(-c3ccc(Br)cc3)c(N3CCSCC3)n2)cc1	i	i	i	i
Cc1[nH]c(=O)[nH]c(=O)c1S(=O)(=O)N(C)Cc1ccccc1	-106	i	i	i
CCOC(=O)Cc1csc(NC(=O)Nc2cccc(OC)c2)n1	nt	i	nt	nt
COC(=O)C(NC(=O)c1ccco1)(Nc1ccc(Br)cn1)C(F)(F)F (stereo not given)	i	i	i	nt
C#Cc1ccc(C(=O)NCc2ccc(N3CCCC3=O)cc2)cc1	nt	i	?	nt
CCCCNC(=O)c1ccccc1NC(=O)c1ccc2c(c1)OCO2	nt	i	i	nt
Cc1cc([N+](=O)[O-])cnc1N1CCOCC1	-114	i	i	i
CC(NC(=O)c1ccnn1C)C1CCCO1 (stereo not given)	nt	i	i	nt
CCN(CC)CCCNc1nc2ccccc2[nH]1	i	i	i	i
CCn1c(=O)c([N+](=O)[O-])c(N2CCN(Cc3ccc4c(c3)OCO4)CC2)c2ccccc21	nt	i	nt	nt
O=C(Nc1ccc(CN2CCCCC2)cc1)Nc1ccc(Br)cc1Cl	nt	i	i	nt
